Measured values taken from PubChem BioAssay (EPA / NIEHS).
Several values for one entry are separate records, joined by “and”; a condition that tells them apart may be missing. Equal values may be shown once. Records with an inconclusive call do not appear. More than one record can exist for a structure, and the calls need not agree. Activity calls are given as the source filed them. The calls were made as follows, unless noted: active = hit-call score of the fitted dose curve at least 0.9, where 1 is the maximum; inactive = score below 0.9.

Assays:
[1] = target: Estrogen receptor beta (Homo sapiens) (UniProt Q92731); test: OT_ER_ERbERb_1440: Odyssey Thera (OT) 24-hour HEK293T Protein-Complementation Assay for Estrogen Receptor-beta/-beta Homodimer (AID 2283380; active = hit-call score of the fitted dose curve at least 0.9, where 1 is the maximum;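 also: fluorescence gain from ER beta LBD homodimer complementation read by laser scanning cytometry; scored as signal increase over DMSO baseline for both agonists and antagonists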)
Method in brief: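 Fluorescence increase, nuclear for agonists or whole-cell for antagonists, relative to DMSO vehicle, quantified by laser scanning cytometer after fixation and Draq5 staining. Readout from 24 h treatment of HEK293T cells carrying complementation-paired ER beta LBD (aa 310-547).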

[2] = target: Retinoic acid receptor RXR-alpha (Homo sapiens) (UniProt P19793); test: OT_NURR1_NURR1RXRa_0480: Odyssey Thera (OT) 8-hour HEK293T Protein Complementation Assay for Nurr1/retinoid X receptor (RXR) (AID 2283385; active = hit-call score of the fitted dose curve at least 0.9, where 1 is the maximum)
Method in brief: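 Read-out: fluorescence from protein-fragment complementation between Nurr1 and RXRα in human HEK293T cells, 8 h after dosing. DMSO served as negative control; increased signal counted as activity.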

[3] = ACEA_AR_antagonist_AUC_viability: ACEA Biosciences xCELLigence Real-Time Cell Analysis on Androgen Receptor Antagonism for Viability (AID 2283776; active = hit-call score of the fitted dose curve at least 0.9, where 1 is the maximum;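 also: area under impedance growth curve at 80 h after dosing as viability; hits lower the growth signal relative to DMSO meaning cytotoxicity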)
Method in brief: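 22Rv1 human prostate cancer cells were seeded on electrode plates, monitored overnight, then exposed to eight 1:4 dilutions from 100 uM final. Impedance-based growth kinetics at 80 h gave an AUC viability endpoint normalized to DMSO.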

[4] = read-out: Secreted IgG (sIgG), gene 3500; test: BSK_BT_sIgG: BioMAP Diversity Plus: BT Assay for Secreted IgG (sIgG) Biomarker Activity (AID 2284226); conditions: primary human B cells with PBMC
Method in brief: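 Human B cell/PBMC co-culture; compound exposure 24 h; sIgG by ELISA; gain-of-signal fit vs DMSO baseline.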

[5] = BSK_BT_Bcell_Proliferation: Viability Assessment in the BioMAP Diversity Plus: BT Assay for B cell Proliferation (AID 2284227); conditions: primary human B cells with PBMC
Method in brief: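 Human B cells co-cultured with PBMC were dosed with test chemicals and relative cell number was quantified by SRB staining at 72 h. Cells were fixed in 10% TCA, stained with 0.1% SRB and read at 560 nm. Activity was fitted in the positive direction against DMSO.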

[6] = read-out: Interleukin 6 (IL6), IL6 (gene 3569); test: BSK_BT_xIL6: BioMAP Diversity Plus: BT Assay for Interleukin 6 (IL6) Biomarker Activity (AID 2284228); conditions: primary human B cells with PBMC
Method in brief: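 Human B cell plus PBMC co-culture exposed to test chemical for 24 h; secreted IL-6 quantified by Luminex xMAP bead assay. Activity fitted in the positive direction against DMSO as negative control and baseline.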

[7] = read-out: Interleukin 17A (IL17A), IL17A (gene 3605); test: BSK_BT_xIL17A: BioMAP Diversity Plus: BT Assay for Interleukin 17A (IL17A) Biomarker Activity (AID 2284229); conditions: primary human B cells with PBMC
Method in brief: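 B cells co-cultured with PBMC were exposed to test chemicals, and secreted IL-17A was quantified 24 h after dosing by Luminex xMAP bead immunoassay. Activity was fitted in the gain direction against DMSO as baseline.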

[8] = read-out: Collagen I, COL1A1 (gene 1277); test: BSK_MyoF_CollagenI: BioMAP Diversity Plus: MyoF Assay for Collagen I Biomarker Activity (AID 2284238); conditions: primary human lung fibroblasts
Method in brief: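 Human lung fibroblasts were exposed to test chemical for 24 h, then Collagen I was quantified by ELISA. Activity was fitted in the increasing direction against DMSO as the negative control and baseline.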

[9] = read-out: Collagen III, COL3A1 (gene 1281); test: BSK_MyoF_CollagenIII: BioMAP Diversity Plus: MyoF Assay for Collagen III Biomarker Activity (AID 2284239); conditions: primary human lung fibroblasts
Method in brief: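 Human lung fibroblasts were dosed with chemicals and, 24 hours later, collagen III was measured by ELISA. Activity was fitted in the positive direction against the DMSO negative-control baseline.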

[10] = read-out: Interleukin 17F (IL17F), IL17F (gene 112744); test: BSK_BT_xIL17F: BioMAP Diversity Plus: BT Assay for Interleukin 17F (IL17F) Biomarker Activity (AID 2284243); conditions: primary human B cells with PBMC
Method in brief: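 B cell/PBMC co-culture (human primary), 24 h compound exposure; sIL-17F by Luminex xMAP; gain-of-signal fit vs DMSO baseline.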

[11] = read-out: Actin alpha 1 (ACTA1), ACTA1 (gene 58); test: BSK_MyoF_ACTA1: BioMAP Diversity Plus: MyoF Assay for Actin alpha 1 (ACTA1) Biomarker Activity (AID 2284244); conditions: primary human lung fibroblasts
Method in brief: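 ELISA read-out of a-SMA in primary human lung fibroblast cultures, 24 h post-dosing. Activity scored in the positive direction versus DMSO baseline.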

[12] = read-out: Basic fibroblast growth factor (bFGF), FGF2 (gene 2247); test: BSK_MyoF_bFGF: BioMAP Diversity Plus: MyoF Assay for Basic fibroblast growth factor (bFGF) Biomarker Activity (AID 2284246); conditions: primary human lung fibroblasts
Method in brief: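 Primary human lung fibroblast culture, 24 h compound exposure; ELISA read-out of bFGF. Positive-direction fit vs DMSO baseline. Cytotoxicity: SRB stain (0.1% SRB, 10% TCA fixation, 560 nm) in parallel wells.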

[13] = read-out: Collagen IV, COL4A1 (gene 1282); test: BSK_MyoF_CollagenIV: BioMAP Diversity Plus: MyoF Assay for Collagen IV Biomarker Activity (AID 2284247); conditions: primary human lung fibroblasts
Method in brief: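 ELISA read-out of Collagen IV in lung fibroblast cultures, 24 h post-dosing; gain of signal relative to DMSO vehicle baseline defines activity.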

[14] = read-out: Plasminogen activator inhibitor-1 (PAI1), SERPINE1 (gene 5054); test: BSK_MyoF_PAI1: BioMAP Diversity Plus: MyoF Assay for Plasminogen activator inhibitor-1 (PAI1) Biomarker Activity (AID 2284256); conditions: primary human lung fibroblasts
Method in brief: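 ELISA read-out of PAI-1 from primary human lung fibroblast cultures 24 h after dosing; gain-of-signal fit versus DMSO control.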

[15] = read-out: Interleukin-8 (IL8), CXCL8 (gene 3576); test: BSK_MyoF_IL8: BioMAP Diversity Plus: MyoF Assay for Interleukin-8 (IL8) Biomarker Activity (AID 2284261); conditions: primary human lung fibroblasts
Method in brief: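 ELISA read-out of IL-8 from primary human lung fibroblasts, 24 h post-dose; positive-direction curve fitting relative to DMSO vehicle baseline.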

Decorin, DCN (gene 1634) = test: BSK_MyoF_Decorin: BioMAP Diversity Plus: MyoF Assay for Decorin Biomarker Activity (AID 2284265); conditions: primary human lung fibroblasts
Method in brief: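 Human lung fibroblasts in the MyoF system were exposed to compound for 24 h, after which decorin was quantified by ELISA. Activity was fitted in the positive direction relative to DMSO negative control.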

[16] = read-out: TIMP metallopeptidase inhibitor 1 (TIMP1), TIMP1 (gene 7076); test: BSK_MyoF_TIMP1: BioMAP Diversity Plus: MyoF Assay for TIMP metallopeptidase inhibitor 1 (TIMP1) Biomarker Activity (AID 2284269); conditions: primary human lung fibroblasts
Method in brief: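 ELISA quantified TIMP-1 levels after 24 h dosing of primary human lung fibroblasts, with DMSO as baseline. Parallel SRB total protein staining (0.1% SRB after TCA fixation, 560 nm) flagged overt cytotoxicity.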

[17] = target: human RAR-related Orphan Receptor gamma (RORg), RORC (gene 6097) (UniProt P51449); test: ATG_RORg_TRANS: Attagene TRANS-FACTORIAL HepG2 Assay for human RAR-related Orphan Receptor gamma (RORg) (AID 2283011; active = hit-call score of the fitted dose curve at least 0.9, where 1 is the maximum)
Method in brief: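 Readout: reporter transcript induction (RT-PCR, fluorescent primer extension, capillary electrophoresis) after 24 h compound exposure of transiently transfected HepG2 cells carrying a RORg-Gal4 chimera and GAL4-UAS reporters; DMSO served as baseline, with increasing signal fitted.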

[18] = CCTE_Shafer_MEA_acute_AB: CCTE's Alamar Blue Assay for Cytotoxicity in the Neural Acute Assay, Shafer Lab (AID 2284069; active = hit-call score of the fitted dose curve at least 0.9, where 1 is the maximum;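 also: active compounds lower the viability signal compared with DMSO wells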)
Method in brief: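 Primary rat cortical neurons on MEA plates, exposed acutely after baseline recording on day 13 or 15 post-plating. Viability by CellTiter Blue resazurin reduction (1:6 reagent dilution), fluorescence 544/590 nm; loss of signal versus DMSO.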

[19] = ATG_ERE_CIS: Attagene CIS-FACTORIAL HepG2 Assay for Estrogen Response Element (ERE) (AID 2282940); conditions: HepG2 ERE cis-reporter, Attagene RNA transcript; actives raise or lower the signal
Method in brief: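 Fluorescence of capillary-separated, FAM-labelled reporter cDNA fragments indicates reporter mRNA levels in HepG2 cells exposed to chemicals for 24 h. Transient transfection with cis-regulated units; data fitted in both directions against DMSO.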

Measured: AC50

Chain of human RAR-related Orphan Receptor gamma (RORg), RORC (gene 6097) (P51449 whole entry, looked up, the tested form may be a part): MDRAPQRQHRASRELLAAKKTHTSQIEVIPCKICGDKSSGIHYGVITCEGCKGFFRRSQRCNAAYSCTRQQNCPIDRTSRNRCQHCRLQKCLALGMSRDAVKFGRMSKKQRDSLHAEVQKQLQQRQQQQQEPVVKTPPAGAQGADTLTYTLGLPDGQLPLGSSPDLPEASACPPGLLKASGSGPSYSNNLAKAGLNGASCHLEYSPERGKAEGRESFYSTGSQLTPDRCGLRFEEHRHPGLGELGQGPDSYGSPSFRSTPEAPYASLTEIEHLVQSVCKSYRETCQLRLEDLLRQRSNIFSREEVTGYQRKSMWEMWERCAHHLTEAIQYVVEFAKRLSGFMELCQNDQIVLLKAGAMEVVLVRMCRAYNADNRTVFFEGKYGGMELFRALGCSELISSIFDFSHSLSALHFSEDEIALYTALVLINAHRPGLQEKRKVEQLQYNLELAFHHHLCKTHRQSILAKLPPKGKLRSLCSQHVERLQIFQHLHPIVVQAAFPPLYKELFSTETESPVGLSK
Chain of Retinoic acid receptor RXR-alpha (Homo sapiens) (P19793 whole entry, looked up, the tested form may be a part): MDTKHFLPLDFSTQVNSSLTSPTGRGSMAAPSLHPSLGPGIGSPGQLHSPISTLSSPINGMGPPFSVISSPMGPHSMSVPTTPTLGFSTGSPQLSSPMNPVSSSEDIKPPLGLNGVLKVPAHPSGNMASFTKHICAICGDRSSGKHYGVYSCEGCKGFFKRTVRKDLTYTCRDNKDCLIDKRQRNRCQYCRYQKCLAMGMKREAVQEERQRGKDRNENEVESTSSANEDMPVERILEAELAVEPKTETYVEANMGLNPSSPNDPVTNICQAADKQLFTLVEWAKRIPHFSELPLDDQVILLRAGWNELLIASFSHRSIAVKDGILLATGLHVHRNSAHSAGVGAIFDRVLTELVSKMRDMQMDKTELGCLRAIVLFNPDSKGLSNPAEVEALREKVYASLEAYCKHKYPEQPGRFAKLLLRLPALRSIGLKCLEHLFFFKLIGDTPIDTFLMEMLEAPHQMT
Chain of Estrogen receptor beta (Homo sapiens) (Q92731 whole entry, looked up, the tested form may be a part): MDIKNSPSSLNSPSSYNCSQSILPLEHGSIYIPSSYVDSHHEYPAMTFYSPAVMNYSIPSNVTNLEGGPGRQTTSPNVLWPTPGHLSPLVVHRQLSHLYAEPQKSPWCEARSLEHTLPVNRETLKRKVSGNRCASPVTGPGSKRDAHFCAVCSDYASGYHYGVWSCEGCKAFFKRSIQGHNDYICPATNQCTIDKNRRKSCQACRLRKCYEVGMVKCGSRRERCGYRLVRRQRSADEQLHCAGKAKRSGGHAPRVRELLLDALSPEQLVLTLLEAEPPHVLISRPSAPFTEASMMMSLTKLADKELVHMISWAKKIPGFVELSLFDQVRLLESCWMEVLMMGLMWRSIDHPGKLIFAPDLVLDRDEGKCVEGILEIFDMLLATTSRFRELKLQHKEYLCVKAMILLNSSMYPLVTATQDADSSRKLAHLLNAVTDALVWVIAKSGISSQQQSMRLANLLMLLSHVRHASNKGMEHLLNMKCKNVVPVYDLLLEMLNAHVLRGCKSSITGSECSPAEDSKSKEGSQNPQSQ

Sc1nc2ccccc2s1
inactive: [1] | [2] | [3] | [4] | [5] | [6] | [7] | [8] | [9] | [10] | [11] | [12] | [13] | [14] | [15] | Decorin, DCN (gene 1634) | [16]

Oc1cccc2ccccc12
active: [1] 49.2 µM | [5] 2.2 µM | [6] 0.0576 µM | [9] 5.51 µM | [15] 6.06 µM
inactive: [17] | [2] | [3] | [4] | [7] | [8] | [10] | [11] | [12] | [13] | [14] | Decorin, DCN (gene 1634) | [16]

CC/C=C\CCO
inactive: [17] | [1] | [2] | [3]

Cc1c(C(N)=O)cc([N+](=O)[O-])cc1[N+](=O)[O-]
inactive: [18]

OC(C(F)(F)F)(C(F)(F)F)C(O)(C(F)(F)F)C(F)(F)F
inactive: [6] | [10] | [12] | [15] | [16]
active: [4] 9.13 µM and 9.49 µM | [5] 37 µM and 28.2 µM | [6] 39.5 µM | [7] 31 µM and 24 µM | [8] 46.2 µM and 45.7 µM | [9] 41 µM and 39.5 µM | [10] 13.1 µM | [11] 26.7 µM and 22.3 µM | [13] 13.6 µM and 13.9 µM | [14] 53.5 µM | Decorin, DCN (gene 1634) 30 µM and 46.7 µM | [16] 45.6 µM

OCCOCCOCCOCCOCCO
inactive: [17]

COc1ccccc1Oc1c(NS(=O)(=O)c2ccc(C(C)(C)C)cc2)nc(-c2ncccn2)nc1OCCO
inactive: [18]

Oc1ccc(Cl)cc1C1CCCC1
active: [19] 8.73 µM

CC(C)C1OCCN1CCOC(=O)NCCCCCCNC(=O)OCCN1CCOC1C(C)C (stereo not drawn)
inactive: [18]

O=C(CC(C(=O)OC1CCCCC1)S(=O)(=O)O)OC1CCCCC1 (stereo not drawn)
inactive: [17] | [1] | [2] | [3]

c1ccc2c(c1)Oc1ccccc1S2
active: [19] 63.7 µM

CC(C)CC(=O)CC(C)CC(C)C (stereo not drawn)
inactive: [17] | [4] | [5] | [6] | [7] | [8] | [9] | [10] | [11] | [12] | [13] | [14] | [15] | Decorin, DCN (gene 1634) | [16]

O=C(Oc1ccccc1)c1ccccc1
active: [2] 75.8 µM
inactive: [17] | [1] | [3]

c1ccc(CNc2ncnc3nc[nH]c23)cc1
inactive: [1] | [3]

CCCCCCCCCCCCCCCCCC[N+](C)(C)C
active: [4] 706 nM | [5] 2.66 µM | [6] 5 µM | [7] 1.36 µM | [8] 1.35 µM | [9] 2.73 µM | [10] 2.08 µM | [11] 1.69 µM | [12] 3.73 µM | [13] 3.72 µM | [14] 3.36 µM | [15] 8.89 µM | [16] 8.13 µM
inactive: [19] | Decorin, DCN (gene 1634)

COc1ccc2ccccc2c1
inactive: [19]

NC(N)=Nc1nc(CSCCC(N)=NS(N)(=O)=O)cs1
inactive: [18]
active: [19] 26.1 µM

CCO[Si](CCCN)(OCC)OCC
inactive: [19]

CCC[Si](OC(C)=O)(OC(C)=O)OC(C)=O
inactive: [18]

CNCCC(Oc1ccc(C(F)(F)F)cc1)c1ccccc1 (stereo not drawn)
inactive: [18]
